For 9 molecules, outcome and AC50 results are on record in PubChem BioAssay (EPA / NIEHS).

Structures are written as SMILES. Values joined by “and” are separate entries in the source; they are usually repeats but may differ in a detail not shown here. Equal entries are not always repeated. Some structures have more than one record in an assay (separate samples or runs), and their calls can disagree. Active and inactive are the calls of the source. Rule for the calls: active = hit-call score of the fitted dose curve at least 0.9, where 1 is the maximum; inactive = score below 0.9.

Read-out in assay [1]: Macrophage colony-stimulating factor (MCSF), CSF1 (gene 1435)
The assay is described as follows: BSK_CASM3C_MCSF: BioMAP Diversity Plus: CASM3C Assay for Macrophage colony-stimulating factor (MCSF) Biomarker Activity (AID 2283044).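 Note: M-CSF protein amount quantified by ELISA after 24 h exposure.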 Particulars: primary human coronary artery smooth muscle cells; actives raise or lower the signal.

Read-out in assay [2]: Low-density lipoprotein receptor (LDLR), LDLR (gene 3949)
As to the kind of experiment: BSK_CASM3C_LDLR: BioMAP Diversity Plus: CASM3C Assay for Low-density lipoprotein receptor (LDLR) Biomarker Activity (AID 2283045).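 Note: LDLR protein level on the cell surface quantified by ELISA.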 Particulars: primary human coronary artery smooth muscle cells; actives raise or lower the signal.

Read-out in assay [3]: Monocyte Chemoattractant Protein-1 (MCP1), CCL2 (gene 6347)
The assay is described as follows: BSK_CASM3C_MCP1: BioMAP Diversity Plus: CASM3C Assay for Monocyte Chemoattractant Protein-1 (MCP1) Biomarker Activity (AID 2283046).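 Note: MCP-1 level quantified by ELISA 24 h after dosing.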 Particulars: primary human coronary artery smooth muscle cells; actives raise or lower the signal.

A short description of assay [4]: BSK_CASM3C_Proliferation: Cell Proliferation Assessment in the BioMAP Diversity Plus: CASM3C Assay (AID 2283047).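 Note: sulforhodamine B total protein stain as relative cell number at 560 nm; sub-confluent cells exposed 48 h before staining; fitted both ways against DMSO so gain or loss of cell number.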 Particulars: primary human coronary artery smooth muscle cells.
Read-out in assay [5]: Monokine induced gamma interferon (MIG), CXCL9 (gene 4283)
As to the kind of experiment: BSK_CASM3C_MIG: BioMAP Diversity Plus: CASM3C Assay for Monokine induced gamma interferon (MIG) Biomarker Activity (AID 2283048).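 Note: MIG protein level measured by ELISA.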 Particulars: primary human coronary artery smooth muscle cells; actives raise or lower the signal.

Read-out in assay [6]: serum amyloid A (SAA), SAA1 (gene 6288)
As to the kind of experiment: BSK_CASM3C_SAA: BioMAP Diversity Plus: CASM3C Assay for serum amyloid A (SAA) Biomarker Activity (AID 2283049). Particulars: primary human coronary artery smooth muscle cells; actives raise or lower the signal.

A short description of assay [7]: BSK_CASM3C_SRB: Viability Assessment in the BioMAP Diversity Plus: CASM3C Assay (AID 2283050).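 Note: cells exposed to compound for 24 h.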 Particulars: primary human coronary artery smooth muscle cells.
Read-out in assay [8]: Thrombomodulin, THBD (gene 7056)
The assay is described as follows: BSK_CASM3C_Thrombomodulin: BioMAP Diversity Plus: CASM3C Assay for Thrombomodulin Biomarker Activity (AID 2283051).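 Note: thrombomodulin protein level measured by ELISA 24 h after dosing.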 Particulars: primary human coronary artery smooth muscle cells; actives raise or lower the signal.

Read-out in assay [9]: Tissue Factor, F3 (gene 2152)
The assay is described as follows: BSK_CASM3C_TissueFactor: BioMAP Diversity Plus: CASM3C Assay for Tissue Factor Biomarker Activity (AID 2283052).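 Note: cell surface tissue factor protein level read by ELISA.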 Particulars: primary human coronary artery smooth muscle cells; actives raise or lower the signal.

Read-out in assay [10]: Interferon-gamma inducible Protein 10 (IP10), CXCL10 (gene 3627)
The assay is described as follows: BSK_hDFCGF_IP10: BioMAP Diversity Plus: hDFCGF Assay for Interferon-gamma inducible Protein 10 (IP10) Biomarker Activity (AID 2283053). Particulars: primary human foreskin fibroblasts; actives raise or lower the signal. A digest of the protocol: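 IP-10 levels, quantified by ELISA, are taken from human foreskin fibroblast cultures 24 h after chemical treatment, with DMSO serving as negative control and baseline for bidirectional analysis.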

Read-out in assay [11]: Urokinase-type plasminogen activator receptor (uPAR), PLAUR (gene 5329)
The assay is described as follows: BSK_CASM3C_uPAR: BioMAP Diversity Plus: CASM3C Assay for Urokinase-type plasminogen activator receptor (uPAR) Biomarker Activity (AID 2283054).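 Note: cell-surface uPAR protein level quantified by ELISA.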 Particulars: primary human coronary artery smooth muscle cells; actives raise or lower the signal.

Read-out in assay [12]: Vascular cell adhesion molecule 1 (VCAM1), VCAM1 (gene 7412)
As to the kind of experiment: BSK_CASM3C_VCAM1: BioMAP Diversity Plus: CASM3C Assay for Vascular cell adhesion molecule 1 (VCAM1) Biomarker Activity (AID 2283055).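 Note: VCAM-1 protein level quantified by ELISA on the cells.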 Particulars: primary human coronary artery smooth muscle cells; actives raise or lower the signal.

Read-out in assay [13]: Collagen III, COL3A1 (gene 1281)
As to the kind of experiment: BSK_hDFCGF_CollagenIII: BioMAP Diversity Plus: hDFCGF Assay for Collagen III Biomarker Activity (AID 2283056). Particulars: primary human foreskin fibroblasts; actives raise or lower the signal. A digest of the protocol: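 Human foreskin fibroblast primary cultures sampled 24 h after dosing; Collagen III quantified by ELISA. Signal fitted bidirectionally against DMSO baseline.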

Read-out in assay [14]: Interleukin-8 (IL8), CXCL8 (gene 3576)
The assay is described as follows: BSK_hDFCGF_IL8: BioMAP Diversity Plus: hDFCGF Assay for Interleukin-8 (IL8) Biomarker Activity (AID 2283058). Particulars: primary human foreskin fibroblasts; actives raise or lower the signal. A digest of the protocol:
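Primary human foreskin fibroblasts (hDFCGF system) dosed with chemical; IL-8 measured by ELISA 24 hours later. Bidirectional curve fitting relative to DMSO baseline; cytotoxicity tracked in parallel cultures by SRB total protein staining.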

Assay [15] is described as follows: BSK_hDFCGF_Proliferation: Cell Proliferation Assessment in the BioMAP Diversity Plus: hDFCGF Assay (AID 2283059).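 Note: curves fitted for both rise and fall of signal versus DMSO baseline.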 Particulars: primary human foreskin fibroblasts. A digest of the protocol:
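Steps: dose primary human dermal fibroblasts (foreskin); […] fix in 10% TCA; stain with 0.1% SRB; read 560 nm; fit gain or loss of signal against DMSO.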

Read-out in assay [16]: Macrophage colony-stimulating factor (MCSF), CSF1 (gene 1435)
As to the kind of experiment: BSK_hDFCGF_MCSF: BioMAP Diversity Plus: hDFCGF Assay for Macrophage colony-stimulating factor (MCSF) Biomarker Activity (AID 2283060). Particulars: primary human foreskin fibroblasts; actives raise or lower the signal. Summed up:
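Human foreskin fibroblast primary cultures; M-CSF measured by ELISA 24 hours after chemical dosing. Bidirectional fitting relative to DMSO, with overt cytotoxicity tracked by parallel SRB total-protein staining (0.1% SRB, 10% TCA fixation, 560 nm).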

Assay [17] is described as follows: BSK_hDFCGF_SRB: Viability Assessment in the BioMAP Diversity Plus: hDFCGF Assay (AID 2283061).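 Note: cells exposed to compound for 24 h before the read.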 Particulars: primary human foreskin fibroblasts. A digest of the protocol:
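Human foreskin fibroblasts in 96-well plates were treated 24 h. Total protein was measured by 0.1% SRB staining after 10% TCA fixation, read at 560 nm. Data were fitted bidirectionally against DMSO.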

Read-out in assay [18]: Monokine induced gamma interferon (MIG), CXCL9 (gene 4283)
The assay is described as follows: BSK_hDFCGF_MIG: BioMAP Diversity Plus: hDFCGF Assay for Monokine induced gamma interferon (MIG) Biomarker Activity (AID 2283063). Particulars: primary human foreskin fibroblasts; actives raise or lower the signal. A digest of the protocol:
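MIG/CXCL9 measured by ELISA 24 h after dosing primary human skin fibroblasts. Activity fitted in both directions against DMSO controls. Cytotoxicity was checked in parallel cultures by SRB staining read at 560 nm.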

Read-out in assay [19]: Matrix Metallopeptidase 1 (MMP1), MMP1 (gene 4312)
As to the kind of experiment: BSK_hDFCGF_MMP1: BioMAP Diversity Plus: hDFCGF Assay for Matrix Metallopeptidase 1 (MMP1) Biomarker Activity (AID 2283064). Particulars: primary human foreskin fibroblasts; actives raise or lower the signal. Summed up: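 Primary human foreskin fibroblasts in the hDFCGF system were dosed with test chemical, and MMP1 was measured by ELISA 24 h later. Values come from bidirectional curve fitting against the DMSO baseline.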

Read-out in assay [20]: Vascular cell adhesion molecule 1 (VCAM1), VCAM1 (gene 7412)
The assay is described as follows: BSK_hDFCGF_VCAM1: BioMAP Diversity Plus: hDFCGF Assay for Vascular cell adhesion molecule 1 (VCAM1) Biomarker Activity (AID 2283065).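 For AC50: VCAM-1 protein level quantified by ELISA after 24 h chemical exposure.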 Particulars: primary human foreskin fibroblasts; actives raise or lower the signal. A digest of the protocol: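 Human foreskin fibroblast primary cells dosed with chemical, VCAM-1 measured by ELISA at 24 h. Bidirectional curve fitting relative to DMSO as negative control/baseline.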

For the molecule `CC(C)C(=O)C(C)C`, the result in assay [1], in assay [2], in [3], in assay [4], in assay [5] and in assay [6] was inactive. In addition, the result in assay [7], in assay [8], in assay [9], in assay [10], in assay [11] and in assay [12] was inactive. Besides, the result in assay [13], in [14], in assay [15], in assay [16], in assay [17] and in [18] was inactive. For the same molecule, the result in assay [19] and in assay [20] was inactive.
On to `CCCCC(CC)COCC1CO1` (centres undefined), for which the outcome in assay [1], in assay [2], in assay [3], in assay [4], in assay [5] and in assay [6] was inactive. Besides, the outcome in assay [7], in [8], in assay [9], in assay [10], in assay [11] and in [12] was inactive. Further, the result in assay [13], in assay [14], in assay [15], in assay [16], in [17] and in assay [18] was inactive. Besides, the result in assay [19] and in assay [20] was inactive.
Consider `S=C(NC1CCCCC1)NC1CCCCC1`, for which the result in assay [1], in assay [2], in assay [3], in assay [4], in assay [5] and in assay [6] was inactive. Besides, the result in assay [7], in assay [9], in [10], in [11], in assay [12] and in assay [13] was inactive. The result in [14], in assay [15], in assay [16], in assay [17], in [18] and in assay [19] was inactive. Further, the outcome in assay [20] was inactive. Moreover, in [8], the AC50 was 20 µM (active).
With `CCCCNc1ccc(NCCCC)c2c1C(=O)c1ccccc1C2=O`, the result in assay [1], in assay [2], in assay [3], in assay [4], in assay [5] and in assay [6] was inactive. Further, the outcome in [7], in assay [8], in [9], in assay [10], in assay [11] and in assay [12] was inactive. The outcome in assay [14], in [15], in assay [16], in assay [17], in [18] and in assay [19] was inactive. Moreover, the outcome in [20] was inactive. Moreover, the concentration at half-maximal activity (AC50) in [13] was 3.46 µM (active).
As for `CC(C)(c1cc(Br)c(OCCO)c(Br)c1)c1cc(Br)c(OCCO)c(Br)c1`, the half-maximal activity concentration (AC50) in assay [1] is 4.39 µM (active); in [10], 23.3 µM (active); in [12], 6.14 µM (active); in [13], 4.6 µM (active); in [15] it was 4.47 µM (active); in [16], 8.17 µM (active). The AC50 in [17] was 16.2 µM (active); in assay [18], 13.1 µM (active); in assay [20] it was 7.21 µM (active). The outcome in [2], in assay [3], in assay [4], in assay [5], in assay [6] and in [7] was inactive. Further, the result in assay [8], in [9], in [11], in assay [14] and in assay [19] was inactive.
Turning to `O=C(c1ccc(O)cc1)c1ccc(O)cc1O`, the result in [1], in [2], in assay [3], in assay [5], in [6] and in assay [7] was inactive. Further, the outcome in assay [8], in [9], in [10], in assay [11], in assay [12] and in assay [13] was inactive. Also, the outcome in assay [14], in [15], in assay [16], in assay [17], in [18] and in assay [20] was inactive. Further, the half-maximal activity concentration (AC50) is 15.7 µM (active) and 10.5 µM (active) in [4]; 5.81 µM (active) in assay [12]; 6.99 µM (active) and 20 µM (active) in assay [19]; 16.6 µM (active) in [20].
As to `CCOc1nc(F)cc2nc(S(=O)(=O)Nc3c(Cl)cccc3C(=O)OC)nn12`, the outcome in [1], in assay [2], in assay [3], in assay [4], in assay [5] and in assay [6] was inactive. For the same molecule, the result in [7], in [8], in assay [9], in assay [10], in [11] and in assay [12] was inactive. Besides, the result in [13], in [14], in assay [15], in [16], in [17] and in assay [18] was inactive. The outcome in [19] and in [20] was inactive.
`O=C(Nc1ccccc1SSc1ccccc1NC(=O)c1ccccc1)c1ccccc1`: the outcome in assay [1], in assay [2], in assay [3], in assay [5], in [7] and in assay [9] was inactive. The result in assay [10], in assay [13], in assay [14], in assay [15], in [16] and in [17] was inactive. Further, the result in assay [18], in assay [19] and in assay [20] was inactive. In addition, the AC50 in assay [4] was 5.1 µM (active); in assay [6], 5.22 µM (active); in assay [8], 5.27 µM (active); in assay [11], 5.17 µM (active); in assay [12], 5.16 µM (active).
In the case of `C=C[Si](OC(C)=O)(OC(C)=O)OC(C)=O`, the outcome in [1], in assay [2], in assay [3], in assay [4], in assay [5] and in assay [6] was inactive. Also, the result in [7], in assay [8], in assay [9], in [10], in [11] and in [12] was inactive. Moreover, the outcome in [13], in [14], in assay [16], in [17], in [18] and in assay [19] was inactive. Also, the outcome in assay [20] was inactive. For the same molecule, the AC50 was 1.25 µM (active) in assay [2]; 3.16 µM (active) in assay [13]; 32.4 µM (active) and 20 µM (active) in [15].

The AC50 is the midpoint of the concentration-response curve, whichever way the signal moves.
